Laboratory results as given in the supplement of paper PMC6555819.

How the values were obtained:
Assay in all cases: PBM binding z-score (relative to random genomic background probes); higher = stronger binding; sequences stand for … in GC…GCGATTGACAGCGTAGAATGAAGG
[1] = system: RARb homodimer (NR concentration 270 nM)
Procedure, shortened: (§1)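 Antibodies against each partner of ligand-free nuclear receptor dimers (one per run) detected binding on custom Agilent 4×180K protein-binding microarrays after 1 h incubation. The double-stranded probes had 34-nt variable regions carrying direct-repeat seeds, single-nucleotide variants, half-site ablations and random human genomic background sequences. Binding z-scores, from regression-normalized fluorescence, use the random background probes as reference.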

[2] = system: RARg:RXRa (NR concentration 270 nM, RXRa partner concentration 90 nM)
Procedure, shortened: as §1

[3] = system: RARg homodimer (NR concentration 270 nM)
Procedure, shortened: as §1

[4] = system: RXRa DBDmut IVT, anti-RXR (DBD mutation: RXRa K156A/R161A, NR concentration 90 nM)
Procedure, shortened: as §1

[5] = system: RXRa homodimer (NR concentration 180 nM)
Procedure, shortened: as §1

[6] = system: THRa:RXRa (NR concentration 90 nM, RXRa partner concentration 90 nM)
Procedure, shortened: as §1

[7] = system: THRa homodimer (NR concentration 90 nM)
Procedure, shortened: as §1

[8] = system: VDR homodimer (NR concentration 270 nM)
Procedure, shortened: as §1

Sequence | PBM binding z-score [1] | PBM binding z-score [2] | PBM binding z-score [3] | PBM binding z-score [4] | PBM binding z-score [5] | PBM binding z-score [6] | PBM binding z-score [7] | PBM binding z-score [8]
ATCTCTAGGTAACCAAGTTGAGTGAATGCCGAAC | 0.229 | -0.0592 | 0.11 | 0.0229 | 0.0959 | 0.852 | 0.635 | 0.254
ACTATTAGTTGAGACGAGGGCAACCCATAGGTTG | 1.45 | 0.739 | 0.903 | 0.366 | 0.748 | 2.42 | 0.54 | 0.783
CGTCCAGGGTCAAAGGTCAGTGAAGAGATGACGG | 5.11 | 8.3 | 7 | 2.98 | 9.93 | 4.54 | 1.48 | 3.04
ATCTCTACGTAAAGTTCAGTGAAAGATCGATAGA | 2.6 | 2.27 | 2.86 | 1.51 | 1.2 | 0.674 | -0.289 | 2.27
ATCTCTTGGTAACCAAGTTCAGTGAATGCCGAAC | 1.4 | 0.23 | 0.417 | 1.2 | 0.509 | 0.819 | 0.000236 | 2.57
GCAGACTGGTGAAACGCAGGTAACTCAGGGTGGC | -1.13 | -0.789 | -0.946 | -1.05 | -0.735 | 0.213 | -0.648 | -1.15
ACAATGAGGTTATACGTAGATCAGGGAAGAAAGT | 0.975 | 1.89 | 1.55 | 2.02 | 2.16 | 2.13 | 0.593 | 1.28
ATCTCAAGGTAAAGTTCAGTGAAAGATCGATAGA | 2.72 | 2.43 | 2.96 | 1.69 | 1.76 | 1.78 | 0.667 | 2.24
GCTCCGAGGACAAGGTCAGAGCTTTGTCCGTAGA | 3.24 | 3.01 | 3.47 | 1.05 | 2.25 | 3.55 | 2.3 | 0.674
CAAACTAGGTCAAACGTCAAAGTCGAGCCAACCA | 2.99 | 4.6 | 4.53 | 2.28 | 4.16 | 3.13 | 0.831 | 1.04
CCTGACGGGTCACGAGGTTATAGCACGACGAGCG | 3.55 | 5.83 | 5.33 | 1.42 | 6.19 | 3.3 | 1.14 | 1.87
GGATCGAGGGCAAAGTTGATAGCATCTGTCGACG | 1.47 | 2.12 | 1.7 | 2.4 | 2.08 | 1.39 | -0.165 | 1.94
ATCTCTAGGTAACTAGTTCAGTGAAAGAGAGGAC | 0.47 | 0.193 | 0.685 | -0.215 | 0.0901 | 0.996 | 0.507 | 0.877
TCTCGGAGGACACGAAAGGTCAGGGCTCGACATC | 4.94 | 4.98 | 5.69 | 1.1 | 4.39 | 3.83 | 2 | 0.976
CAGCCTAGGTCATGGCCAGTATAGGAGGAACGTT | 3.01 | 4.38 | 4.94 | 1.17 | 3.32 | 2.93 | 0.965 | 0.197
TCTTGTAGATCAATGGAGGTTAAGAAAGTGCGCT | 0.785 | 0.419 | 0.147 | 0.79 | 0.919 | 2.03 | -0.299 | 0.227
AGAACGAGGGCAATGAGTTGTTAGCACGGGTGGC | 0.552 | 0.787 | 1.3 | 1.76 | 0.588 | 0.64 | -0.39 | 2.19
CAAACTAGGGCAAGAGGTCAAAGTCCGCTTCCCG | 5.19 | 6.21 | 5.15 | 1.74 | 6.17 | 3.87 | 1.23 | 3.3
TCTTGTAGATCAATCGAGGTTAAGAAAGTGCGCT | 0.899 | 0.6 | 0.164 | 0.612 | 1.01 | 3.5 | 0.268 | 0.299
AGGATGAGGTTATACGTAGATCAGGGAAGAAAGT | 1.66 | 1.85 | 1.16 | 1.66 | 2.27 | 2.39 | 1.27 | 1.08
AGAATGAGGTTATACGTAGATCAGGGACGAAAGT | 0.962 | 1.77 | 1.35 | 1.87 | 2.14 | 2.39 | 0.878 | 1.06
CAAACTAGGTCACAGAGGTCATAGTCCGTGCGTA | 5.33 | 6.83 | 7.33 | 3.4 | 7.32 | 4.76 | 3.22 | 7.02
TATTGTAGATCAATAGAGGTTAAGAAAGTGCGCT | 1.44 | 1.05 | 0.855 | -0.302 | 1.36 | 2.32 | -0.234 | 0.323
TCTTATAGGTAAACAGGTGAAAGTCCGTAAGTTA | 0.802 | 0.615 | 0.392 | 1.1 | 0.864 | 0.793 | 0.397 | 0.462
CTCGAAAGGTCGGGTGAGGTGAGTATACGGATAA | 3.12 | 3.42 | 3.43 | 0.73 | 3.05 | 5.11 | 1.91 | 0.829
CCTTACGGGTCACGAGGTTATCGCACGACGAGCG | 4.01 | 6.31 | 5.55 | 1.96 | 7.47 | 3.72 | 1.12 | 2.04
ACTATTAGTTGACATAGGGCAACCGATACGACGC | 1.24 | 0.928 | 1.29 | 0.826 | 0.903 | 1.25 | 0.125 | 0.399
CGAACTAGGTCAGAACAGCACAGTGAAGGATGAT | 1.96 | 2.44 | 3.04 | 0.779 | 1.28 | 1.16 | 0.326 | 0.463
